In the library only some 4.7% were active in any assay of this set; here they are far more common.
ADAM17 inh: inhibitors of human ADAM17 | P78536 | recombinant ADAM17, EDANS/DABCYL FRET peptide cleavage | inhibition, % at 6.95 µM | 0.83% of 370,000 active | AID 720648;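 active = inhibition above the mean of compounds lying between control limits plus 3 SD, set per campaign, cut at about 8.5% in these data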;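 note: 0% = DMSO-only wells as the low control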
proKLK7 act: activates the human kallikrein-7 zymogen. P49862. purified proKLK7, EDANS-DABCYL substrate fluorescence; 100% is mature enzyme control, 0% vehicle. activation, % at 7 µM. 0.9% of 370,000 active. AID 652039;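 active = activation above the mean of all tested compounds plus 3 SD, computed per campaign excluding outliers beyond control limits, cut at about 13% in these data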
rCAG binder: binds r(CAG) RNA repeats; r(CAG) RNA repeat, TO-PRO-1 dye displacement fluorescence; inhibition, % at 3 µM; 1.3% of 370,000 active; AID 651821;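 active = inhibition above the plate cutoff, the mean of all test compounds on that plate plus 3 SD, cut at about 35% in these data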;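 note: 0% = DMSO alone and 100% = 100 µM mitoxantrone as full dye displacement; higher means more dye released from RNA so lower well fluorescence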
DSG3 Ab inh: blocks pemphigus antibody binding to human desmoglein-3 | DSG3-coupled beads, scFv-anti-DSG3-GFP binding, flow cytometry; hits give low values | binding (percent of control), % at 10 µM | 0.48% of 310,000 active | AID 588358;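 active = binding more than 3 SD below its plate's average and above zero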;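 note: hits lower antibody fragment binding to DSG3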
MPTP inh: permeability transition pore inhibition. isolated mouse mitochondria, Ca2+ swelling absorbance, 30 min. inhibition, % at 10 µM. 1.4% of 360,000 active. AID 602449;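 active = inhibition of 50% or more, scaled per plate between neutral and stimulator controls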;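 note: 0% = DMSO wells given calcium and 100% = 1 mM EGTA wells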
ADAM10 inh: ADAM10 inhibition, QFRET primary screen. O14672. recombinant ADAM10, EDANS/DABCYL FRET peptide cleavage, 3 h. inhibition, % at 7 µM. 0.62% of 370,000 active;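 active = inhibition above a per-campaign cutoff equal to the mean of compounds falling between control-based bounds plus 3 SD, cut at about 20% in these data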;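 note: 0% = DMSO wells while the 100% control is not disclosed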
MPTP counter: membrane potential counter-screen of mitochondrial pore inhibitors. shares compounds with MPTP inh. isolated mitochondria, Rhodamine 123 fluorescence. inhibition, % at 10 µM. 78% of 5,000 active; in the data active = inhibition above about 22%;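 note: 0% = DMSO vehicle and 100% = positive control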
MPTP abs DR: dose response confirmation of mitochondrial permeability transition pore inhibitors; 58% of 780 active; shares compounds with MPTP inh; AID 651561; IC50, µM; isolated mitochondria swelling, absorbance; in the data active = IC50 below about 20 µM
MPTP cs DR: MPTP inhibitor counter-screen activity, dose response; isolated mitochondria counterscreen, fluorescence read-out; 49% of 780 active; IC50, µM; shares compounds with MPTP inh; in the data active = IC50 below about 80 µM
Active calls of the source: *; i = inactive; ? = inconclusive; / = no result given.

SMILES	ADAM17 inh	proKLK7 act	rCAG binder	DSG3 Ab inh	MPTP inh	ADAM10 inh	MPTP counter	others
O=C(CC1NCCc2ccccc21)Nc1ccc(Cl)cc1 (centres undefined)	-1	0	6	80	61*	0	0	MPTP abs DR=9.1*;MPTP cs DR=>80
CC1CCC(NC(=O)c2nc(Cn3ccc([N+](=O)[O-])n3)no2)CC1 (centres undefined)	-4	1	0	96	-3	4	/
O=C(NCc1ccc(F)cc1F)[C@@H]1CCCN1C(=O)[C@@H]1CCCN1C(=O)c1ccccc1	-3	0	0	/	-2	-11	/
CCCn1c(CN2CCN(c3cccc(Cl)c3)CC2)nc2c1c(=O)n(C)c(=O)n2C	4	1	3	102	78*	4	80*
N#C/C(=C(/O)COc1ccc(Cl)cc1)c1nc2ccccc2s1	1	0	8	99	107*	9	90*
CC(C)C(C(=O)NCC1CCCO1)N(CC1CCCO1)C(=O)CNS(=O)(=O)c1ccccc1 (centres undefined)	-5	0	-5	92	-2	2	/
Cc1cc(F)cc(-c2cc(C(=O)NCc3ccccc3)[nH]n2)c1	-2	-1	8	/	2	-7	/
N#Cc1ccc(NC(=O)Nc2ccc(Cl)cc2)cc1	4	0	10	107	105*	15	89*
CC(C)Cn1c(N)c(C(=O)CSc2ccc3c(c2)OCCO3)c(=O)n(C)c1=O	-4	1	-3	?	99*	-8	86*
O=C(O)c1ccccc1-c1c2cc(I)c(=O)c(I)c-2oc2c(I)c(O)c(I)cc12	-8	2	-76	86	79*	-14	-17
Cc1ccc2c(c1)c1c(n2CC(O)CNC(C)(C)C)CCCC1 (centres undefined)	-17	3	10	125	70*	-75	-18	MPTP abs DR=13*;MPTP cs DR=>80
CCOC(=O)C1=C(C)N=c2sc(=Cc3cc(Cl)c(OCC(=O)O)c(OC)c3)c(=O)n2C1c1ccccc1Cl (centres undefined)	-4	-1	22	/	1	-7	/
O=C(NCc1ccccc1)[C@@H]1CCCN1C(=O)[C@H]1CCCN1C(=O)c1ccccc1	2	0	1	/	/	9	/
OC(c1ccccc1)(c1ccccc1)C1CCN(CCCOc2ccccn2)CC1	-3	0	1	/	/	-9	/
COc1ccc(C(=O)N2CCN(c3ccc([N+](=O)[O-])c(NCCc4ccc(OC)c(OC)c4)c3)CC2)cc1	-3	-1	-1	88	85*	-8	15	MPTP abs DR=6*;MPTP cs DR=<2.5*
CC(C)CC(=O)NC(Nc1ccc([N+](=O)[O-])cc1)C(Cl)(Cl)Cl (centres undefined)	2	1	2	97	90*	4	96*
CCn1c(SCC(=O)NC2CC2)nnc1-c1ccc(OC)cc1	2	0	-5	/	-1	5	/
CCCOc1ccc(C(=O)Nc2ccc(C)cc2[N+](=O)[O-])cc1	8	-1	3	104	2	4	/
Cc1ccc(Nc2nc(OC(C(F)(F)F)C(F)(F)F)nc(N3CCOCC3)n2)cc1	5	0	2	104	72*	-4	1	MPTP abs DR=>100;MPTP cs DR=>80
O=C(CNC(=O)c1ccc2c(c1)S(=O)(=O)N=C1CCCCCN12)Nc1ccc(F)c(F)c1	-2	0	6	95	-1	-1	/
CCCOc1nc2c(c(=O)n(C)c(=O)n2C)n1Cc1cccc2ccccc12	0	0	-5	104	70*	2	74*
CC(CCc1ccccc1)NC(=O)/C=C/c1ccc(Cl)cc1 (centres undefined)	5	0	-2	108	4	7	/
CC(C)CC(C(=O)Oc1ccc2c3c(c(=O)oc2c1)CCC3)N1C(=O)c2ccccc2C1=O (centres undefined)	-175	-1	0	104	-2	i	/
O=C(O)c1cccc(Cn2c(Cl)c(/C=N/NC(=O)c3ccccc3)sc2=O)c1	-6	0	6	114	-8	-11	/
O=C(Cc1ccc(Cl)cc1Cl)Nc1ccc(OC(F)F)c(Cl)c1	2	0	-2	105	74*	13	84*
SMILES	ADAM17 inh	proKLK7 act	rCAG binder	DSG3 Ab inh	MPTP inh	ADAM10 inh	MPTP counter	others
Cc1cc(C)c(OCC(=O)Nc2ccc(NC(=O)c3ccco3)cc2)c([N+](=O)[O-])c1	-1	0	4	83	2	-9	/
Nn1c(SCC(=O)N2c3ccccc3Sc3ccc(Cl)cc32)nnc1-c1cc(-c2ccc(F)cc2)n[nH]1	6	0	19	/	/	-4	/
O=C(Nc1ccccc1C(=O)O)c1ccc(NC(=O)c2ccc(Br)o2)cc1	/	/	/	102	-3	/	/
COc1ccc(CN2C(=O)[C@@H]3Cc4c([nH]c5ccccc45)C(C)(C)N3C2=O)cc1	3	1	-1	103	-1	16	/
Cc1ccc(S(=O)(=O)N2CCc3c2cc([N+](=O)[O-])cc3[N+](=O)[O-])cc1	1	0	11	90	2	-10	/
COC(=O)c1sc(NC(=S)NC(=O)c2cccc(Br)c2)nc1C	-4	0	1	108	90*	3	49*
CC(=O)c1cccc(N/C=C\C(=O)c2ccc(C)cc2)c1	1	1	0	105	1	0	/
CN1/C(=C\C(=O)Nc2cccc(Cl)c2)C(C)(C)c2ccccc21	1	1	4	98	104*	1	82*
Cc1nc2ccccc2c2oc(C(=O)NCc3ccc4c(c3)OCO4)cc12	0	0	2	106	63*	-5	31*
Cc1ccccc1/C=N/n1c(-c2cc(-c3ccccc3)n[nH]2)n[nH]c1=S	-3	0	31	102	8	-12	/
N=C(N)SCc1cn(-c2ccccc2)nc1-c1ccc(Br)cc1	0	0	27	129	76*	2	-10
COc1ccc(CNC(=O)C2(CC3CC(c4ccccc4)=NO3)CCN(C(=O)C3CCCC3)CC2)cc1 (centres undefined)	0	1	-7	/	-2	8	/
CSc1nc2ccc(NS(=O)(=O)c3ccc(Br)s3)cc2s1	1	-1	27	/	84*	4	75*
Cc1ccc(NS(=O)(=O)c2ccc(NC(=O)c3cccs3)cc2)c(C)c1	7	0	13	102	7	11	/
COC(=O)c1cccc(NC(=O)Nc2ccc(Cl)cc2Cl)c1	8	-1	5	110	84*	11	75*
Nc1cc(S(=O)(=O)Nc2ccc(Cl)cc2)ccc1N1CCOCC1	4	0	5	95	91*	12	55*

Assay outcomes as filed in PubChem.
